In PubChem BioAssay AID2685 (National Center for Advancing Translational Sciences (NCATS), 2010):
The campaign covered roughly 320,000 compounds. About 2,100 (0.66%) were called active. Another 53% or so got no clear call; they are omitted. Calls follow the shape of the dose curve; as a rule, active = well fitted inhibition curve with a large enough effect in the signal ratio, with a control signal flat (not every such curve was filed as active); inconclusive = small, poorly fitted or top-dose-only effect, or effect the other way, or a change in a side signal; inactive = flat fitted curve, though single readings scatter; the % refers to the signal ratio. What follows is part of a selection rich in actives, with near analogues and random picks from the rest.

Assay: qHTS Assay for Lipid Storage Modulators in Drosophila S3 Cells;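 as to cell number change: cells counted by Cell Tracker Red CMTPX staining in the red channel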; as to lipid storage change, negative = inhibition: % is scaled to controls: 0 for no effect and ±100 for the full control effect
Conditions: BODIPY lipid droplet fluorescence, 18-24 h, cells fed with added oleic acid; cell number change: measured here: cell count max response; series mostly up to 46.1 µM; lipid storage change, negative = inhibition: at the top concentration
Method in brief: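 Drosophila S3 cells loaded with oleic acid (400 uM, as added) and compounds at several concentrations; lipid droplets imaged by 488-nm laser-scanning cytometry, 500–530 nm intensity and object ratio to cell channel. Percent activity normalized to 20 uM Triacsin C.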
Potency is read from the fitted curve at half-maximal effect.

SMILES	outcome	lipid storage change, negative = inhibition	cell number change [%]	Potency
Cc1nnc2c(NC3CCCC3)nc3ccccc3n12	–	9.47% (inactive)	9.22	–
CCOCCCNC(=O)c1ccc2c(c1)N=C(CC)c1cc(Br)ccc1S2	–	1.52% (inactive)	13.2	–
Cc1ccccc1NS(=O)(=O)c1ccc(NS(=O)(=O)c2cccs2)cc1	inactive	–	22.7	–
COc1ccc(N2CCCn3c2nc2c3c(=O)n(CCN3CCOCC3)c(=O)n2C)cc1	–	-1% (inactive)	-8.81	–
CCCN(C(=O)C1=COCCO1)c1c(N)n(Cc2ccccc2)c(=O)[nH]c1=O	–	5.43% [at 0.0737 µM] (inactive)	-8.42	–
c1ccc(C2CCC(N3CCC(N4CCCCC4)CC3)CC2)cc1 (configuration not stated)	inactive	–	-17	–
COc1ccc(/C=C/C(=O)N2CCNC(=O)C2)c(OC)c1	–	-28.8% (inactive)	–	–
O=C(Cn1cc(S(=O)(=O)Cc2ccccc2)c2ccccc21)N1CCOCC1	–	10.8% (inactive)	6.54	–
CN(C)S(=O)(=O)c1cccc(NC(=O)COC(=O)CCc2nc3ccccc3s2)c1	inactive	–	27.2	–
COc1cc(/C=C/c2noc(-c3ccccc3O)n2)ccc1OC(C)=O	–	-1.96% (inactive)	8.42	–
Cc1ccc(-c2cccc(C3CC=CC4C3C(=O)N(Cc3ccccc3)C4c3ccc(C(F)(F)F)cc3)c2)cc1 (configuration not stated)	–	12.2% (inactive)	0.818	–
Cc1csc(NC(=O)c2ccc(S(=O)(=O)N3CCCC3)cc2)n1	–	3.45% (inactive)	5.75	–
CNS(=O)(=O)c1ccc(NC(=O)c2cncc(Br)c2)cc1	inactive	–	–	–
O=C(NCCN1CCCCC1)Nc1cccc(F)c1	–	15.7% (inactive)	-5.7	–
COc1ccc(CCC(=O)OCC(=O)Nc2sccc2C(N)=O)cc1	–	–	-27.9	6.51 µM (active)
CC[C@@H]1CC=C[C@H]2[C@H]1C(=O)N(Cc1ccccc1)[C@H]2c1ccc2ccccc2c1	–	3.66% (inactive)	–	–
NC(=O)CN1C(=O)C(O)(CC(=O)/C=C\c2ccc3c(c2)OCO3)c2ccccc21 (configuration not stated)	–	3.04% (inactive)	-3.53	–
O=C(O)C1CCCCC1C(=O)NCCc1cccc(Cl)c1 (configuration not stated)	–	-11.6% (inactive)	-1.17	–
Cc1c(C)c2ccc(OCC(=O)N3CC[C@@]4(O)CCCC[C@H]4C3)cc2oc1=O	–	-15.4% (inactive)	0.17	–
CCCCn1c(=O)[nH]c(=O)c2c1nc(-c1cccc(OC)c1)n2C	–	-6.52% (inactive)	-6.05	–
CC(C)NC(=O)CCCOc1ccc(Cl)cc1Cl	–	2.67% (inactive)	5.02	–
O=c1cc(NCc2ccco2)[nH]c(=O)n1-c1ccc(Br)cc1	–	1.04% (inactive)	-12.2	–
CCOC(=O)c1csc(NC(=O)C(C)(C)C)n1	–	-3.09% (inactive)	-3.51	–

SMILES	outcome	lipid storage change, negative = inhibition	cell number change [%]	Potency
Cc1ccc(COc2cccc(/C=N/NC(=O)c3nnn(-c4nonc4N)c3C)c2)cc1	–	–	50	20.6 µM (active)
COc1ccc(C2NN=C(c3ccc(C)cc3)S2)cc1 (configuration not stated)	–	2.54% (inactive)	14.2	–
CCOc1ccc(CN(C)C(=O)[C@H](Cc2ccccc2)NC(=O)OCc2ccccc2)cc1OC	–	–	6.3	8.2 µM (active)
Cc1ccc(CN2CCN(C(=O)c3ccco3)CC2)cc1	inactive	–	11.8	–
Cc1ccc(NC2=NCCC2)cc1Cl	–	-2.15% (inactive)	–	–
Cc1ccccc1N(CC(=O)NCc1ccco1)C(=O)CCC(=O)Nc1nccs1	–	20.4% (inactive)	7.88	–
CC(=O)c1c(C)nn(C(C)CC(=O)O)c1C (configuration not stated)	–	-5.84% (inactive)	-4.59	–
CCc1c(C)nc(N)n2c(SCC(=O)N3CCN(c4ccccc4F)CC3)nnc12	–	0.324% (inactive)	-1.8	–
Nc1c(Cl)c(Cl)nc(C(=O)OCC(=O)NC2CCCCC2)c1Cl	–	–	-8.54	9.2 µM (active)
O=C(CSc1ccc([N+](=O)[O-])cn1)Nc1nccs1	–	–	2.83	18.4 µM (active)
CC(=O)c1sc2nsc(SCCN3CCCCC3)c2c1N	–	-3.85% (inactive)	1.58	–
Cn1nccc1C(=O)N/N=C/c1c(O)ccc2ccccc12	–	–	-2.67	14.6 µM (active)
Cc1ccc(OCc2ccc(C(=O)NCC3CCCO3)cc2)cc1 (configuration not stated)	–	8.3% (inactive)	13.4	–
COc1ccc(CCNC(=O)/C=C/c2ccc(OC)c(S(=O)(=O)N3CCOCC3)c2)cc1	–	-3.03% (inactive)	7.46	–
CCOc1ccccc1OCCCC(=O)Nc1nc2ccccc2[nH]1	inactive	–	–	–
O=C(Nc1ccc(OC(F)F)cc1)c1ccccn1	–	7.36% (inactive)	7.91	–
COc1ccc(N(Cc2cc3ccc(C)cc3[nH]c2=O)C(=O)c2ccco2)cc1	–	14.3% (inactive)	1.12	–
Cc1cnc(C(=O)Nc2cccc(-c3nnc4n3CCCCC4)c2)cn1	–	3.04% (inactive)	3.24	–
O=C(O)c1ccc(COc2ccc([N+](=O)[O-])cc2)o1	inactive	–	–	–
COc1ccc(CCNC(=O)COC(=O)c2sc(C)nc2C)cc1	–	-22.8% (inactive)	13.9	–
Cc1ccc(C(=O)CCC(=O)OCc2nnc(-c3ccccc3)o2)cc1	inactive	–	–	–
Cc1nc2sc3c(c2c(=O)o1)CCCC3	–	–	5.3	29.1 µM (active)
O=C(Cc1ccccc1)NCC(=O)N/N=C/c1cccs1	–	7.5% (inactive)	–	–

SMILES	outcome	lipid storage change, negative = inhibition	cell number change [%]	Potency
O=C(NCc1ccccc1F)c1cccc(S(=O)(=O)N2CCCCCC2)c1	–	-28% (inactive)	6.02	–
COc1ccc(/C=C2\SC(=S)N(CCCC(=O)N3CCCCC3CCO)C2=O)cc1 (configuration not stated)	inactive	–	-3.77	–
CSCCC(NC(=O)c1ccc(Cl)cc1Cl)C(=O)N(C)Cc1nc2ccccc2c(=O)[nH]1 (configuration not stated)	–	1.6% [at 0.0737 µM] (inactive)	–	–
COc1cc2c(cc1NC(=O)c1ccc(C(C)(C)C)cc1)CCCC2	–	–	-19.1	16.4 µM (active)
CCCCN1C(=O)/C(=c2\sc3nc(=O)c(-c4ccccc4)nn3c2=O)c2ccccc21	–	-21.2% (inactive)	-10.9	–
Cc1ccc(NC(=O)COC(=O)C2CCC(=O)N2)c(S(=O)(=O)N2CCOCC2)c1 (configuration not stated)	–	–	2.3	3.66 µM (active)
O=C(N/N=C/C=C/c1ccc([N+](=O)[O-])cc1)C1COc2ccccc2O1 (configuration not stated)	–	1.32% (inactive)	-22.4	–
Cc1ccccc1C(=O)c1cccn1CC(=O)NCC(C)c1ccccc1 (configuration not stated)	–	-8.12% (inactive)	-7.34	–
CCc1ccc(CN(C(=O)c2oc3ccccc3c2C)C2CCS(=O)(=O)C2)cc1 (configuration not stated)	–	-21.5% (inactive)	23.1	–
Cc1ccc(NC(=O)C(C)OC(=O)COc2cccc(C(F)(F)F)c2)cc1 (configuration not stated)	–	4.89% (inactive)	3.29	–
CCOC(=O)C(NC(=O)NC1CCCCC1)(c1ccccc1)C(F)(F)F (configuration not stated)	–	–	-7.07	7.31 µM (active)
O=C(O)c1ccccc1C(=O)N1CCN(c2ccccc2)CC1	inactive	–	0.845	–
O=C(O)CSc1nc2sc3c(c2c(=O)n1-c1ccccc1)CCC3	–	2.01% (inactive)	10.3	–
CC(C)(C)NC(=O)NC(=O)COC(=O)C1=COCCO1	–	-1.3% (inactive)	-19.1	–
Cc1cc(-n2nc(C)cc2C)n2nc(C)c(-c3ccc(Cl)cc3)c2n1	inactive	–	1.87	–
CC(=O)NS(=O)(=O)c1ccc(NC(=O)c2cc(-c3ccc(C)cc3)nc3ccccc23)cc1	–	0.28% (inactive)	13.2	–
CC(C)CNS(=O)(=O)c1ccc(OCC(=O)Nc2ccc3c(c2)OCCO3)cc1	–	22.1% (inactive)	–	–
O=C1[C@@H]2[C@H](C(=O)N1n1cnnc1)[C@H]1C=C[C@@H]2C1	–	6.88% (inactive)	1.74	–
Cc1c(OC(C)C(=O)NCc2ccccn2)ccc2c3c(c(=O)oc12)CCC3 (configuration not stated)	–	–	-27.2	11.6 µM (active)
COC(=O)C1=CN(c2cccc(C)c2)C=C(C(=O)OC)C1c1cc(OC)c(O)c([N+](=O)[O-])c1	–	–	-3.94	25.9 µM (active)
Nc1nc(-c2ccccc2)cn1/N=C/c1ccccc1	inactive	–	9.59	–
COc1cc(C(=O)NCCc2ccc(F)cc2)c([N+](=O)[O-])cc1OC	–	-7.12% (inactive)	–	–
O=C(Cn1nnc2ccccc21)c1ccc([N+](=O)[O-])cc1	–	1.88% (inactive)	9.12	–

SMILES	outcome	lipid storage change, negative = inhibition	cell number change [%]	Potency
COC(=O)c1ccc(NS(=O)(=O)c2c(C)[nH]c(C)c2C(=O)N2CCCC2)cc1	–	-16.1% (inactive)	-16.1	–
Cc1ccc(S(=O)(=O)NCc2ccco2)cc1C	–	–	-8.6	10.3 µM (active)
CCc1ccccc1N(CC(=O)Nc1cccc(N(C)S(C)(=O)=O)c1)S(C)(=O)=O	inactive	–	5.08	–
O=[N+]([O-])c1ccc(N2CCCCC2)cc1	–	15% (inactive)	7.1	–
O=C(COc1ccc(-c2ccccc2)cc1)NNC(=O)Nc1ccc(F)cc1F	–	8.38% (inactive)	–	–
CCCN1CCc2c(sc(NC(=O)c3ccc(S(=O)(=O)N(C)c4ccccc4)cc3)c2C(=O)NC)C1	–	–	-17.2	4.11 µM (active)
CC(=O)c1nn(-c2cccc(Br)c2)cc1C(=O)c1ccccc1	–	18.9% (inactive)	-13.8	–
COc1ccc(N2CCN(S(=O)(=O)c3ccc(-c4cc(C)no4)s3)CC2)cc1	–	–	–	23.1 µM (active)
c1ccc(C(c2ccccc2)N2CCN(c3ccc4ccccc4n3)CC2)cc1	–	-1.57% (inactive)	9.37	–
O=C(c1ccc([N+](=O)[O-])o1)N1CCN(Cc2ccccc2)CC1	–	–	-14.3	25.9 µM (active)
CCOC(=O)C1=C(COC(=O)CCC(=O)c2ccc(C)cc2)NC(=O)NC1C (configuration not stated)	–	16.2% (inactive)	25.4	–
Cc1ccc(C(=O)NC2CCS(=O)(=O)C2)cc1S(=O)(=O)N1CCOCC1 (configuration not stated)	–	-7.04% (inactive)	10.2	–
O=C(CN1CCNC(=O)C1)NCCc1ccc(Cl)cc1Cl	–	-25.2% (inactive)	-23.8	–
Cc1cc(=O)oc2c(C)c(OCC(=O)N3CC[C@@]4(O)CCCC[C@H]4C3)ccc12	–	–	2.59	16.4 µM (active)
c1ccc(-c2cnn3c(-c4ccccc4)c(-c4ccccc4)nc3n2)cc1	–	–	-3.03	3.26 µM (active)
O=S(=O)(c1ccc(OCc2ccc(Br)cc2)cc1)N1CCOCC1	inactive	–	-10.6	–
CCN(CCNC(=O)C1CCN(S(=O)(=O)c2c(C)noc2C)CC1)c1ccccc1	–	3.9% (inactive)	0.289	–
COc1ccc(NC(=O)Nc2nnc(-c3ccco3)s2)cc1	–	-13.5% (inactive)	3.5	–
O=C(COC(=O)c1nc(Cl)ccc1Cl)NC1CCCCCC1	inactive	–	–	–
O=C(CN1C(=O)NC2(CCCC2)C1=O)OCCOc1ccc(Cl)cc1Cl	inactive	–	–	–
N#Cc1cc2c(nc1Cl)CCC2	–	16.3% (inactive)	0.397	–
Cc1c(C)c2c(OCC(=O)NCc3ccco3)cc3c(c2oc1=O)CCC(C)(C)O3	–	22.1% (inactive)	6.15	–
